The results in this text go back to PubChem BioAssay AID2685 (National Center for Advancing Translational Sciences (NCATS), 2010).

About 2,100 (0.66%) of roughly 320,000 compounds were called active. Another 53% or so got no clear call; they are omitted. The call rests on the fitted dose curve; in most records, active means well fitted inhibition curve with a large enough effect in the signal ratio, with a control signal flat (not every such curve was filed as active); inconclusive means small, poorly fitted or top-dose-only effect, or effect the other way, or a change in a side signal; inactive means flat fitted curve, though single readings scatter; the % refers to the signal ratio. This excerpt belongs to a sample that is enriched for actives.
Potency means the concentration at half of the fitted maximal effect.

This test in a line: qHTS Assay for Lipid Storage Modulators in Drosophila S3 Cells.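 On cell number change: cells counted by Cell Tracker Red CMTPX staining in the red channel.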 On lipid storage change, negative = inhibition: on the % scale 0 is the no-effect control and ±100 the full control effect. As to conditions: BODIPY lipid droplet fluorescence, 18-24 h, cells fed with added oleic acid; cell number change: measured here: cell count max response; series mostly up to 46.1 µM; lipid storage change, negative = inhibition: at the top concentration. In outline: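 Laser-scanning cytometry quantifies lipid droplet accumulation (500–530 nm total intensity; droplet/cell object ratio) in oleic acid-fed (400 uM added) Drosophila S3 cells treated with a concentration series. 20 uM Triacsin C defined 100% inhibition.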
Consider `CCCN1CCN(C(=O)c2noc3c2COc2ccc(C)cc2-3)CC1`, for which the “lipid storage change, negative = inhibition” value is -30.8% (inactive) and the cell number change was determined as -19.6%.
For `CN(CC(=O)Nc1ccc(Cl)cc1)CC(=O)Nc1ccc(C(N)=O)cc1` the same measures were 0.257% (inactive) and -11%.
With `CC(C)(C)NC(=O)CN(C(=O)CCN1CCCc2ccccc21)C(C)(C)C`, the Potency was 14600 nM (active).
With `Cn1cncc1C#Cc1ccc2cc(CCO)oc(=O)c2c1`, the Potency was 1300 nM (active) and the cell number change is 17.2%.
Turning to `COc1ccc(CNC(=O)CN(C)S(=O)(=O)c2ccc(Cl)cc2)cc1`, the “lipid storage change, negative = inhibition” value was -32.9% (inactive) and the cell number change is -9.55%.
In the same order, the values of `Cc1noc(C)c1S(=O)(=O)N1CCC(C(N)=O)CC1` are 12.8% (inactive) and -15.5%.
For `COCc1c(C(=O)N/N=C/c2cccc3ccccc23)nnn1-c1nonc1N`, the “lipid storage change, negative = inhibition” value is 15.2% (inactive) and the cell number change came out at 13.5%.
For `C/C(=N/Nc1ncc(C(F)(F)F)cc1Cl)c1ccncc1`, the “lipid storage change, negative = inhibition” value is -0.464% (inactive) and the cell number change is -2.18%.
As to `CCN1C(=O)/C(=C2\SC(N3CCCCC3)=NC2=O)c2ccccc21`, the “lipid storage change, negative = inhibition” value was -17.1% (inactive) and the cell number change was -29.3%.
For `CC1=NN(C(N)=S)C(=O)C1N=Nc1ccccc1O` (stereo not given) the same measures were 2.59% (inactive) and -20.1%.
In the same order, the values of `Cn1c2ccccc2c(=O)c2c(=O)n(-c3ccccc3)c(-c3ccc(C(C)(C)C)cc3)nc21` are -2.59% (inactive) and 8.74%.
For `CC[n+]1c(/C=C/C=C/N(C(C)=O)c2ccccc2)sc2ccccc21` the same measures were -11.3% (inactive) and 10.1%.
For the compound `OC(COc1ccc(C2C=CCC2)cc1)CN1CCCCC1` (stereo not given), the Potency was 731 nM (active) and the cell number change was 1.19%.
On to `COc1ccc(C(=O)Nc2cc3c(cc2OC)CCCC3)cc1Br`, for which the “lipid storage change, negative = inhibition” value is -6.54% (inactive) and the cell number change was determined as -12.7%.
For `CC(=O)Nc1ccc(NC(=O)CSc2ccc([N+](=O)[O-])cn2)cc1` the same measures were 8.29% (inactive) and 0.135%.
Turning to `CC1=C(C(=O)N(C)C)C(c2ccc(Cl)c(Cl)c2)NC(=O)N1` (stereo not given), the Potency was 3660 nM (active) and the cell number change was -24.5%.
Take `Cc1cc(=O)oc2c3c(cc(OCC(=O)NCC(=O)O)c12)OC(C)(C)CC3`: the “lipid storage change, negative = inhibition” value is 7.78% (inactive) and the cell number change worked out at 13.8%.
In the same order, the values of `COc1ccc(/C=N/Nc2nnc(-c3ncc[nH]3)c3ccccc23)cc1` are -8.98% (inactive) and -1.94%.
As for `O=C(CCl)N(C/C=C/c1ccccc1)c1ccc2c(c1)OCCO2`, the “lipid storage change, negative = inhibition” value is 8.7% (inactive).
As to `CCOc1ccccc1C(=O)N[C@H](C(=O)OCc1cc(=O)oc2cc(C)ccc12)C(C)C`, the “lipid storage change, negative = inhibition” value was 21.6% (inactive) and the cell number change was 1.89%.
Turning to `Nc1ncc(Br)cc1S(=O)(=O)Nc1ccccc1F`, the “lipid storage change, negative = inhibition” value was -1.29% (inactive).
For the compound `CC(NS(=O)(=O)c1ccc(OCC(=O)NCc2cccnc2)cc1)c1ccccc1` (stereo not given), the Potency was 651 nM (active) and the cell number change is -6.31%.
As for `Cn1cc(Br)c(NS(=O)(=O)c2ccc(Cl)s2)n1`, the “lipid storage change, negative = inhibition” value is -10.7% (inactive) and the cell number change was 7.84%.
For `O=S(=O)(NCc1ccccc1)c1ccc(Cl)cc1` the same measures were -5.46% (inactive) and -16.1%.
Regarding `Cc1cc(C)n2nc(C(=O)NNC(=O)c3ccc(Cl)cc3)nc2n1`, the Potency was 18400 nM (active) and the cell number change is -28%.
For `CC(C)N(Cc1nnc(-c2ccc(Cl)cc2)o1)C(=O)c1cc2ccccc2o1`, the “lipid storage change, negative = inhibition” value was 11.5% (inactive) and the cell number change came out at -8.15%.
For `O=C(COC(=O)c1ccc(Cl)c(S(=O)(=O)N2CCCCC2)c1)NCC1CCCO1` (stereo not given) the same measures were 7.99% (inactive) and 18.1%.
For `COc1cc(C(=O)O)cc(OC)c1OCc1cc(C(=O)O)oc1C` the same measures were -16.4% (inactive) and -10.9%.
For the compound `C/C(=N\Nc1nccnc1Cl)c1ccc([N+](=O)[O-])cc1`, the call was inactive and the cell number change was -11.4%.
